PubChem BioAssay (Tox21)
Results filed as inconclusive are left out. Where a call stands in place of a potency, no number is given. Unmarked numbers belong to inactive results. Calls of active or inactive are those of the source. Calls follow the shape of the full dose curve.

assay: p53 small molecule agonists, cell-based qHTS assay with human liver microsomes (AID 1963577); conditions: HCT-116 p53RE-bla with human liver microsomes, ratio, 16 h; series mostly up to 66 µM;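 also: p53 response element beta-lactamase reporter cells with liver microsomes plus NADPH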
Description: National Center for Advancing Translational Sciences [NCATS]
Division of Preclinical Innovation [DPI]
U.S. Environmental Protection Agency [EPA]
National Institutes of Environmental Health Sciences [NIEHS]
National Toxicology Program [NTP]
U.S. Food and Drug Administration [FDA]
p53, a tumor suppressor protein, is activated following cellular insult, including DNA damage and other cellular stresses. The activation of p53 regulates cell fate by inducing DNA repair, cell cycle arrest, apoptosis, or cellular senescence. The activation of p53, therefore, is a good indicator of DNA damage and other cellular stresses. […] The activation of the reporter gene under culture conditions can be detected by fluorescence intensity.
Tox21 Assay Protocol Summary:
The p53RE-bla cells were dispensed at 4,000cells/3ul/well in 1536-well black-clear bottom plates. After the assay plates were incubated at 37 C, 5% CO2 incubator for 5 hours, 23 nL of compounds dissolved in DMSO, positive controls or DMSO only was transferred to the assay plate. Following compound addition, 3 uL of human liver microsomes (XenoTech, Kansas City, KS) at final concentration of 0.5 mg/mL and 1uL of Beta-Nicotinamide adenine dinucleotide 2-phosphate (NADPH) at final concentration of 0.5 mg/mL were transferred to the assay plate. The plates were incubated at 37 C for 16 hours. 1 uL of LiveBLAzer detection mixture was added to each well and the plates were incubated at room temperature in the dark for 2 h.

Row | SMILES | Potency | activation
1 | Nc1nc(=O)n([C@@H]2O[C@H](CO)[C@@H](O)[C@@H]2F)cc1I | inactive | –
2 | CCC(C)=O | inactive | –
3 | NC(=S)Nc1cccc2ccccc12 | – | 6% [at 5.99 µM]
4 | [Cl][Eu]([Cl])[Cl] | inactive | –
5 | C1COC1 | inactive | –
6 | O=C(O)c1cc(=O)c2ccccc2o1 | inactive | –
7 | CCCCCCCCCCCCCC | inactive | –
8 | CC(=O)CC(=O)Nc1ccccc1C | inactive | –
9 | [K+] | inactive | –
10 | CCOc1ccccc1OCC | inactive | –
11 | CCOC(OCC)C(=O)c1ccccc1 | inactive | –
12 | CCCCOC(=O)CCCCCCCC(=O)OCCCC | inactive | –
13 | O=C(O[C@@H](C(=O)O)[C@@H](OC(=O)c1ccccc1)C(=O)O)c1ccccc1 | inactive | –
14 | O=Nc1ccc(NO)cc1 | inactive | –
15 | Oc1ccc2c(c1)OC[C@@H](N1CCC(O)(c3ccc(F)cc3)CC1)[C@H]2O | inactive | –
16 | CCCCCCCCCCCCCCCCCCOCC(O)CO (stereo not given) | inactive | –
17 | CC(C)COC(=O)c1ccc(N)cc1 | inactive | –
18 | C[C@@H]1O[C@@H](OC[C@H]2O[C@@H](Oc3c(-c4ccc(O)c(O)c4)oc4cc(O)cc(O)c4c3=O)[C@H](O)[C@@H](O)[C@@H]2O)[C@H](O)[C@H](O)[C@H]1O | inactive | –
19 | CS(=O)(=O)O | inactive | –
20 | CC(N)CN (stereo not given) | inactive | –

Row | SMILES | Potency | activation
21 | Cc1cc(O)c(Cl)cc1C | inactive | –
22 | Nc1cc(-c2ccncc2)c[nH]c1=O | inactive | –
23 | O=C1c2cccc(O)c2C(=O)c2c(O)cccc21 | inactive | –
24 | Clc1nc(Cl)c(Cl)c(Cl)c1Cl | inactive | –
25 | NC(=O)c1ccccc1N | inactive | –
26 | CCCCCCCCS | inactive | –
27 | Oc1ccc(C(c2ccc(O)cc2)C(Cl)(Cl)Cl)cc1 | inactive | –
28 | c1ccc2cc3c4ccccc4c4ccccc4c3cc2c1 | inactive | –
29 | COc1ccccc1C=O | inactive | –
30 | Cc1ccc(C(=O)c2cc(O)c(O)c([N+](=O)[O-])c2)cc1 | inactive | –
31 | O=P(O)(OCc1ccccc1)OCc1ccccc1 | inactive | –
32 | O=C1CCC(=O)O1 | inactive | –
33 | O=C(O)c1ccc(OCCN2CCCCC2)cc1 | inactive | –
34 | C[Si](C)O[Si](C)(C)O[Si](C)(C)O[Si](C)C | inactive | –
35 | CC(=O)OCCN(CCOC(C)=O)c1ccc(N=Nc2ccc([N+](=O)[O-])cc2C#N)cc1 | inactive | –
36 | CC(C)(O)C#CC(C)(C)O | inactive | –
37 | CNCCS(=O)(=O)O | inactive | –
38 | COC(=O)c1ccc([N+](=O)[O-])cc1 | inactive | –
39 | COC(CC(C)CCCC(C)(C)O)OC (stereo not given) | inactive | –
40 | N#Cc1ccc(C2CCCc3cncn32)cc1 (stereo not given) | inactive | –
